Laboratory results as given in the supplement of paper PMC10011410.
± gives the standard deviation of the averaged measurements.

System: AmpC beta-lactamase (E. coli)
Assay: AmpC inhibition relative to DMSO; higher = more inhibition
Experimental: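 Aggregation counter-screen: inhibition of E. coli AmpC beta-lactamase (5 nM, nitrocefin substrate, 50 mM sodium phosphate pH 7.0, RT, 5 min) by KAT inhibitors at 4, 11, 33 and 100 uM, with or without 0.01% Triton X-100. Percent inhibition is relative to DMSO controls. Four technical replicates.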

[1] = 4 µM, detergent: 0.01% Triton X-100
[2] = 11 µM, detergent: 0.01% Triton X-100
[3] = 33 µM, detergent: 0.01% Triton X-100
[4] = 100 µM, detergent: 0.01% Triton X-100
[5] = 100 µM, detergent: no detergent

SMILES | AmpC inhibition [1] | AmpC inhibition (4 µM, detergent: no detergent) | AmpC inhibition [2] | AmpC inhibition (11 µM, detergent: no detergent) | AmpC inhibition [3] | AmpC inhibition (33 µM, detergent: no detergent) | AmpC inhibition [4] | AmpC inhibition [5]
O=C(NNS(=O)(=O)c1ccccc1)c1cc(-c2ccnnc2)ccc1F | 9.2 ± 1.8% | 2.19 ± 10% | 3.76 ± 1.8% | 16.9 ± 8% | 3.27 ± 1.3% | 5.35 ± 1.6% | 12.2 ± 5.5% | 11.9 ± 7.5%
COc1cc(/C=C/C(=O)CC(=O)/C=C/c2ccc(O)c(OC)c2)ccc1O | 10.4 ± 4.2% | 5.89 ± 9% | 5.4 ± 4.4% | 39.2 ± 7.2% | -1.8 ± 2.5% | 71.1 ± 12% | -2.46 ± 13% | 67.3 ± 7.6%
Cl.Cl.O=C(O)Cn1nnc(-c2ccc(CN(CCCCOc3ccc(CN4CCCC4)cc3)CCc3ccccc3)cc2)n1 | 7.51 ± 5.3% | -18.8 ± 5% | 6.13 ± 8.3% | -17.6 ± 4.2% | 3.69 ± 2.6% | -26.9 ± 12% | 11 ± 6.5% | 5.89 ± 17%
CC(C)([C@](C1=O)(C2=O)C/C=C(C)\C)[C@@H](C[C@]31C[C@@H](C(C)(OC3=C2C(C4=CC(O)=C(C=C4)O)=O)C)C/C=C(C)\C)C/C=C(C)\C | 8.42 ± 5.3% | 13.3 ± 3.5% | 4.79 ± 3.2% | 90 ± 9.4% | 4.67 ± 6.9% | 93.15 ± 0.89% | 2.77 ± 1.7% | 92.3 ± 0.78%
CC(Cc1ccc(O)c(O)c1)C(C)Cc1ccc(O)c(O)c1 (stereo not given) | 0.262 ± 1.6% | 2.98 ± 9.9% | -1.09 ± 14% | 23.2 ± 4% | 1.16 ± 12% | 47.4 ± 7.5% | -4.88 ± 5.5% | 86 ± 2.8%
